A selection: hits, their analogues and other compounds. The true share with any hit is near 2.4%.
ClpP mod = qHTS Assay for Activators of ClpP. purified B. subtilis ClpP, FRET peptide cleavage, 20 min. 1.9% of 340,000 active. Potency, µM (highest dose often 57.5 µM), for the others: at the highest dose activity change, negative = active. AID 651965, 2013; active means well fitted falling curve with a large enough effect; inconclusive means small, poorly fitted or top-dose-only effect; inactive means no such curve, though single readings can be large or run the other way; further: the source files actives as falling curves though it sought activators and does not explain the sign; nearly all actives have a fitted effect of over 65% in size
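ClpP 10 microg/mL final, pH 8 Tris/KCl buffer with BSA, glycerol, Tween-20; compound pinned in; FRET-FV substrate; RT 20 min; Ex320/Em430; ΔFRET vs ADEP 5.8 microM, DMSO, no enzyme.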
Rango release inh = inhibition of RanGTP-driven Rango-importin beta dissociation. 0.071% of 340,000 active. O95149+P62826. Potency, µM (top dose mostly 46.1 µM), inactives show at the top dose activity change, negative = inhibition. AID 540253. Biochemical FRET Rango-importin beta, RanGTP-induced dissociation; further: % of control where 0% means no effect; nearly all actives have a fitted effect of over 45% in size
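Rango FRET biosensor (snurportin-1 IBB flanked by N-terminal EYFP and C-terminal CFP10) at 0.1 uM, with 0.25 uM importin beta in PBS, 1mM DTT, 0.02% Tween-20, 0.1% BSA. 0.6 uM Ran, 2mM GTP and 0.2 uM RCC1 were then added for 45 min at room temperature. Inhibition read as loss of FRET rise.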
TSG101-PTAP inh = blocks PTAP/TSG101 interaction to inhibit HIV-1 budding | Fluorescence polarization, FITC-PTAP peptide / Tsg101 binding | Q99816 | Potency, µM (top dose mostly 115 µM), inactives show top-dose activity change, negative = inhibition, hits mostly inhibitors | 340,000 tested, under 10 active; active means well fitted inhibition curve with a large enough effect in the main read-out, with a control signal flat, not every such curve was filed as active; inconclusive means small, poorly fitted or top-dose-only effect, or effect the other way, or a change in a side signal; inactive means no such curve, though single readings can be large or run the other way; further: % of control where 0% means no effect
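Fluorescence polarization binding of Tsg101 binding domain (10 uM final) to FITC-labeled PTAP peptide (50 nM final) in HEPES pH 7.5 buffer with NaCl, Tween 20, EDTA, TCEP. Compounds added before peptide; binding 20 min at RT.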
TDP1 block = blocks human tyrosyl-DNA phosphodiesterase 1; Q9NUW8; recombinant TDP1, AlphaScreen DNA substrate cleavage; Potency, µM (titrated, usually from 130 µM), without a hit: top-dose activity change, negative = inhibition, usual class: inhibitors; 0.28% of 350,000 active; AID 485290; active means well fitted curve in the direction sought with a large enough effect; inconclusive means small, poorly fitted or top-dose-only effect, or another doubt; inactive means no such curve, though single readings can be large; an effect the other way counts as inactive or inconclusive; further: on the % scale 0 is the no-effect control and ±100 the full control effect; nearly all actives have a fitted effect of over 40% in size
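Recombinant E. coli-expressed Tdp1 (1 nM) preincubated with compound 15 min at RT, then 5'-biotin/3'-phosphotyrosine-FITC DNA substrate (15 nM) added for 5 min. AlphaScreen beads (10 ug/ml) added, 10 min RT; tyrosine-FITC cleavage read as signal loss.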
Rango-impB inh = inhibitors of Rango-importin beta complex formation; Q14974; Rango CFP/YFP FRET sensor + importin beta, 45 min; Potency, µM (top dose mostly 92.2 µM), without a hit: at the top dose inhibition of complex formation; 0.031% of 340,000 active;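 further: 0% = DMSO wells and 100% = buffer wells lacking importin beta; nearly all actives have a fitted effect of over 15% in size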
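FRET biosensor Rango (snurportin 1 IBB between N-terminal EYFP and C-terminal Cerulean), 50 nM in PBS/1 mM DTT/0.02% Tween-20/0.1% BSA, preincubated 5 min RT with compound; 0.125 microM importin beta added, 45 min RT, CFP/YFP FRET ratio read.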
12-LOX inh = inhibitors of human 12S-lipoxygenase ALOX12. P18054. 1.1% of 580,000 active. Potency, µM (top dose mostly 108 µM), for inactives: at the highest dose activity change, negative = inhibition, usual class: inhibitors. purified 12hLO, xylenol orange hydroperoxide absorbance; active means well fitted curve in the direction sought with a large enough effect; inconclusive means small, poorly fitted or top-dose-only effect, or another doubt; inactive means no such curve, though single readings can be large; an effect the other way counts as inactive or inconclusive; further: on the % scale 0 is the no-effect control and ±100 the full control effect
Target sequence (P18054 whole entry, looked up): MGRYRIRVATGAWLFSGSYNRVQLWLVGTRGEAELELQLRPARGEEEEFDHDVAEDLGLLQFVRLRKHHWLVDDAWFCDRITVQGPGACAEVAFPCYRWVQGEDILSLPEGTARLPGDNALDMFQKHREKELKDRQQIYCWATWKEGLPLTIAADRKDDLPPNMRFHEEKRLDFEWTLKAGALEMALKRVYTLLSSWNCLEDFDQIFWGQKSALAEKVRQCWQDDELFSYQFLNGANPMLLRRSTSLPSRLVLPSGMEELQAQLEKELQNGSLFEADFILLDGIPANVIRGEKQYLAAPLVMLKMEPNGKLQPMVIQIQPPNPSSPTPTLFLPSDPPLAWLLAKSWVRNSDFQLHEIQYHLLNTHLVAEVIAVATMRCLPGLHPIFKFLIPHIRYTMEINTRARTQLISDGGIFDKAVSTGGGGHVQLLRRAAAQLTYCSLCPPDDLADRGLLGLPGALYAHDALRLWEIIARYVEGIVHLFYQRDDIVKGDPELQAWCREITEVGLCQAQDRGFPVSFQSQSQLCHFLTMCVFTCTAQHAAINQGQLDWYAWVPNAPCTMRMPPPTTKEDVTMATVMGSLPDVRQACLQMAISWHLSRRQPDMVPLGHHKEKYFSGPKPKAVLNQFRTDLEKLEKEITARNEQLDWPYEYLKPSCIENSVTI
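Hydroperoxide product was detected by ferrous iron/xylenol orange as the 573 to 405 nm absorbance ratio. Arachidonic acid at 40 uM (final) was turned over for 30 min at room temperature by 150 nM human 12hLO, pH 7.0 Hepes buffer, after 15 min compound preincubation.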
* = called active by the depositor; ? = inconclusive; . = no result shown; [ ] = another dose, or the depositor's remark. Unless noted, the call rests on the fitted dose curve. Potency means the concentration at half of the fitted maximal effect.

SMILES | ClpP mod | Rango release inh | TSG101-PTAP inh | TDP1 block | Rango-impB inh | 12-LOX inh
Cc1ccc(C(=O)N2CCC(C(NC(=O)c3cccs3)C(=O)NC3CC3)CC2)cc1 (stereo unspecified) | . | . | . | . | . | -6%
O=C1N=c2ccc(Br)cc2=C1c1sc(=S)n(NS(=O)(=O)c2ccccc2)c1O | . | 5% | -4% | 10% | 0% | 35µM*
CCCn1c(=O)c(Cc2ccccc2)c(O)c2ccccc21 | 28µM* | 10% | -2% | -7% | 4% | 0%
COc1ccccc1-c1sc2ccccc2c1-c1ccc(OCCN2CCCCC2)cc1 | 32µM* | -15% | -3% | 6%[56.1 µM] | 2% | .
Nc1c(-c2ccccc2)n[nH]c1-c1ccccc1 | 28µM* | 6% | . | 0% | 1% | -4%
O=C(C1=C(c2ccccc2)S(=O)(=O)CCO1)N(Cc1ccc(Cl)cc1)c1ccccn1 | . | . | . | . | . | -14%
COc1ccc(OC)c(C2CCCN2Cc2nc(-c3cccc(C(F)(F)F)c3)no2)c1 (stereo unspecified) | . | . | . | . | . | -1%
COc1nc(-c2ccccc2)ccc1-c1noc(-c2ccco2)n1 | 32µM* | 1% | -1% | 5% | ? | 20µM*
Cc1ccc2c(c1)-c1cc(C)nn1C(c1ccc3c(c1)OCO3)N2 (stereo unspecified) | 13µM* | -9% | 1% | 0% | 2% | -5%
Cc1ccc(CNC(=O)c2cc3c(=O)n(Cc4cccnc4)ccc3nc2C)cc1 | 28µM* | . | . | 8% | . | 5%
O=C(O)c1cc(OCc2ccccc2)cc(OCc2ccccc2)c1 | . | -13% | -4% | . | -3% | -9%
CC1OC23CCCCC2C(C#N)(C(=N)O3)C1(C#N)C#N (stereo unspecified) | 51% | ? | -3% | 5% | ? | -8%
COc1ccc(NC(=O)c2cc([N+](=O)[O-])ccc2NC(=O)CNCc2ccccn2)c(OC)c1 | -3% | 8% | -3% | 8% | -2% | 5%
CCc1c(C)sc(NC(=O)c2ccoc2C)c1C(N)=O | 0% | -6% | -1% | 4% | -1% | 11µM*
CN(C)C(=O)N1CCC2(CC1)CN(C(=O)CCCNC(N)=O)Cc1ccccc1O2 | . | . | . | . | . | 4%[6.33 µM]
O=C(Nc1ccnn1C1CCN(Cc2ccc(OC3CCCC3)cc2)CC1)C1CC1 | . | . | . | . | . | 8.9µM*
CC(C)CCC(=O)Nc1ccc(C(N)=O)c(Cl)c1 | . | . | . | . | . | -17%
COC(=O)C1=NN(c2ccccc2OC)C2C(=O)N(c3ccccc3OC)C(=O)C12 (stereo unspecified) | -6% | -27% | 0% | -3% | ? | -14%
CC(Oc1ccc(F)c(F)c1)C(=O)NCCC(=O)N(C)C (stereo unspecified) | . | . | . | . | . | 28%
CCCN1CCN(C(=O)Cn2c(-c3cccs3)cc3cc(F)ccc32)CC1 | 4% | . | . | 9% | . | -19%
COC(=O)c1cccc(NC(N)=S)c1 | . | -7% | -2% | -1% | 1% | ?
C#CCOc1c(Br)cc(/C=C2/C(=O)ON=C2C)cc1OCC | 2% | 0% | -6% | . | 0% | 11µM*
Cc1cn([C@H]2C[C@H](O)[C@@H](CNS(=O)(=O)N3CCCC3)O2)c(=O)[nH]c1=O | -1% | . | . | . | . | 7.9µM*
CC(C)c1ccc2nc(N)sc2c1 | . | 11% | -3% | 4% | 0% | 0%
Cn1c(Cn2ccnc2)nnc1C1CCN(S(C)(=O)=O)CC1 | . | . | . | . | . | 36%
CCCN1C=NS(=O)(=O)c2cc(C(=O)NC(C)CC)ccc21 (stereo unspecified) | . | . | . | . | . | -9%
N#C/C(=C/c1ccc(N2CCOCC2)o1)c1ccc(Br)cc1 | -3% | ? | ? | 8% | ? | 5.6µM*
O=C(Cc1ccccc1)NCCCNC(=O)Cc1ccccc1 | 28µM* | 0% | -7% | . | -1% | 3%

Source: PubChem BioAssay
